Assay outcomes as filed in PubChem.
G9a inh = G9a (human) methyltransferase inhibition. actives 8.8% (n = 350,000). G9a H3K9 monomethylation, AlphaScreen, 2 h. Potency, µM (highest dose often 102 µM), for inactives: top-dose activity, negative = inhibition, most hits filed as inhibitors; further: on the % scale 0 is the no-effect control and ±100 the full control effect; nearly all actives have a fitted effect of over 75% in size
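Step 1: enzyme (final 20 nM) with compound, 15 min RT. Step 2: substrate peptide 500 nM and SAM 20 uM, 2 h RT. Step 3: anti-H3K9me1 antibody and AlphaScreen beads, 10 min, then plate read.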
JMJD2A Tudor inh = blocks the human JMJD2A Tudor domain; O75164; AlphaScreen JMJD2A-Tudor / H3K4me3 peptide binding; Potency, µM (highest dose often 114 µM), inactives show top-dose activity change, negative = inhibition, actives largely listed as inhibitors; actives 4.4% (n = 390,000); further: on the % scale 0 is the no-effect control and ±100 the full control effect; nearly all actives have a fitted effect of over 50% in size
BAZ2B inh = blocks human BAZ2B | AID 504333 | Potency, µM (highest dose often 114 µM), for the others: top-dose activity change, negative = inhibition, usual class: inhibitors | Q9UIF8 | actives 4.4% (n = 360,000) | AlphaScreen BAZ2B-H3K14Ac peptide displacement; further: on the % scale 0 is the no-effect control and ±100 the full control effect; nearly all actives have a fitted effect of over 60% in size
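AlphaScreen displacement of biotin-H3(5-23)K14Ac peptide (50 nM final) from BAZ2B (50 nM final) in PBS pH 7.4, 0.01% Tween-20; complex preformed 30 min RT, then compounds (top 110 uM) 30 min RT, beads 20 min dark.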
HP1b binding inh = HP1-beta chromodomain-methylated histone interaction inhibition. AID 540317. AlphaScreen HP1-beta / biotin-H3K9me3 peptide binding. actives 0.56% (n = 390,000). Potency, µM (top dose mostly 114 µM), for inactives: at the top dose activity change, negative = inhibition, usual class: inhibitors; further: nearly all actives have a fitted effect of over 70% in size
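AlphaScreen: HP1-beta (50 nM) preformed 30 min with biotin-H3(1-18)K9me3 peptide (50 nM) in PBS pH 7.4, 0.01% Tween-20. Compound added for 30 min at RT, then streptavidin donor/nickel chelate acceptor beads (10 ug/mL) for 30 min.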
L3MBTL1 inh = L3MBTL1 (human) inhibition; AID 485360; Q9Y468; Potency, µM (series often up to 57.1 µM), for inactives: at the highest dose activity, negative = inhibition, usual class: inhibitors; actives 0.66% (n = 230,000); AlphaScreen L3MBTL1–H3K9me1 peptide binding; further: on the % scale 0 is the no-effect control and ±100 the full control effect; nearly all actives have a fitted effect of over 60% in size
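L3MBTL1 (50 nM) pre-complexed 30 min with biotinylated H3(1-15)K9me1 peptide (75 nM), then compounds added for 30 min at room temperature; AlphaScreen streptavidin donor/nickel chelate acceptor beads (10 ug/mL final) read after 30 min dark incubation.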
* = called active by the depositor; ? = inconclusive; / = no result given; [ ] = dose if it differs, or a comment. Sampled rows, rich in hits. Any-hit rate of the full collection: about 11%. The call rests on the fitted dose curve; in most records, active means well fitted inhibition curve with a large enough effect; inconclusive means small, poorly fitted or top-dose-only effect; inactive means no such curve, though single readings can be large or run the other way. Potency means the concentration at half of the fitted maximal effect.

SMILES	G9a inh	JMJD2A Tudor inh	BAZ2B inh	HP1b binding inh	L3MBTL1 inh
O=C(CSc1nc2ccccc2n1CCc1ccccc1)c1ccc(O)c(O)c1	/	7.9µM*	2.5µM*	25µM*	3.2µM*
CCCC[C@]12Cc3cc(OC)c(OC)cc3C(O1)C1=C(O2)C(=O)c2ccccc2C1=O	/	/	7.1µM*	/	/
CCCn1cnc2cc(NCc3cccc(OC)c3O)ccc21	?	?	?	9%	-7%
COC(=O)c1ccc(OC(=O)C2CSC3(C)CCC(=O)N23)cc1 (centres undefined)	56µM*	6%	0%	32%	10%
CCN(CC)c1cc2nonc2c2nonc12	9%[59 µM]	23%	51%	48%	19%
Cc1ccccc1OCc1nnc(SCC(=O)NC2CCCCC2)o1	50µM*	-11%	9%	?	/
COc1ccccc1CN1CCN(S(=O)(=O)c2ccccc2)CC1	?	40µM*	32µM*	?	/
COc1cc2[nH]c(=O)n(CCCCCC(=O)NCCCN3CCOCC3)c(=O)c2cc1OC	0%[12.7 µM]	-8%	2%	22%	/
O=C(NCc1c(Cl)cccc1Oc1ccccc1)c1ccccc1	3%	4%	13%	56%	11%
Cn1c(=O)c(=O)n(C)c2cc(N3CCCC3)c(NC(=O)c3ccc(C(C)(C)C)cc3)cc21	11µM*	-30%	?	2%	/
CCOc1ccccc1NC(=O)c1cc2cc(C)ccc2n1C	63%[59 µM]	86%	45%	166%	/
CCOC(=O)C1CCCCN1Cc1ccc(F)c(Br)c1 (centres undefined)	22µM*	?	12%	?	/
Cc1cncn1CCc1nc2c3ccccc3nc(SCC(=O)Nc3ccc(F)cc3)n2n1	2%[59 µM]	-19%	-28%	18%	/
Cc1ccc2oc(-c3cc(NC(=O)c4ccc5c(c4)OCCO5)cc(C)c3O)nc2c1	3%[59 µM]	-9%	-16%	25%	/
COc1ccc(-c2nc3cnc(OC)nc3n(CCc3ccccc3)c2=O)cc1	13%[0.501 µM]	/	/	/	/
CCCCn1c(N)c(N(CCC(C)C)C(=O)C2CCCN(C(=O)c3ccc(Cl)cc3)C2)c(=O)[nH]c1=O (centres undefined)	40µM*	?	11%	37%	-3%
Cc1ccc(O)c(C(CC(=O)NCC2(c3ccccc3)CCCC2)c2ccccc2)c1 (centres undefined)	-30%[59 µM]	-22%	-22%	-4%	/
O=[N+]([O-])c1ccc2c(c1)C(=Nc1ccccc1)c1ccccc1-2	/	32µM*	/	?	/
COc1cccc(N2CCN(C(=O)c3ccc(CS(=O)c4cccc(Cl)c4)o3)CC2)c1 (centres undefined)	-27%[59 µM]	-8%	-25%	35%	/
Cc1nn2c(=O)cc(COC(=O)c3ccccc3NC(=O)c3cccs3)nc2s1	0%[12.7 µM]	6%	-2%	21%	/
CCN1CCN(c2ccc(S(=O)(=O)N3CCOCC3)cc2NC(=O)c2ccc(C)cc2C)CC1	?	-2%	?	43%	7%
O=C(/C=C\NCC(=O)c1ccccc1)c1ccc(F)cc1	11µM*	-20%	-37%	33%	-3%
COc1ccc(-c2cc3ccccc3n2CC(O)Cn2nc(C)cc2C)cc1 (centres undefined)	-12%[12.7 µM]	-31%	-11%	11%	-11%
Cc1ccccc1OCCCC(=O)Nc1ccc(N2CCOCC2)cc1	45µM*	-21%	1%	9%	-10%
Cc1c(OC(=O)c2ccc([N+](=O)[O-])cc2)c2c(c[n+]1C)COC(C)(C)OC2	/	50µM*	?	-3%	7%
SMILES	G9a inh	JMJD2A Tudor inh	BAZ2B inh	HP1b binding inh	L3MBTL1 inh
CCOc1ccc(/C=C2\SC(=O)N(c3ccc(O)cc3)C2=O)cc1OC	17%	-9%	-12%	37%	/
COc1cc(OC)c(NC(=O)C(CC(C)C)N2Cc3ccccc3C2=O)cc1Cl (centres undefined)	?	?	?	15%	/
O=C1/C(=C\c2cccc(O)c2O)SC(=S)N1Cc1ccccc1	4.5µM*	13µM*	20µM*	?	-9%
O=C(c1cccc(N2C(=O)c3ccccc3C2=O)c1)N1CCCCCC1	22µM*	0%	?	44%	/
CC1(C)Cc2c(C#N)c(N3CCN(C(=O)c4ccccc4Cl)CC3)nc(-c3ccco3)c2CS1	/	?	40µM*	-14%	?
Cc1ccccc1OCCCCn1c(CCNC(=O)C(C)(C)C)nc2ccccc21	-3%[59 µM]	-26%	?	12%	/
Cc1cc(CNC(=O)c2cccc([N+](=O)[O-])c2C)c2ccccc2n1	-33%	-5%	-18%	32%	8%
c1ccc2cc(OCCOCCOc3ccc4ccccc4c3)ccc2c1	13%	123%	19%	99%	11%
COc1ccc(C2c3[nH]c4ccccc4c3C[C@H]3C(=O)N(C4CCN(Cc5ccccc5)CC4)CC(=O)N23)cc1OC (some centres undefined)	13µM*	?	?	-7%	/
CC(C)OC(=O)c1cccc(C(=O)O)n1	2.5µM*	7.1µM*	?	6%	18%
CCCCN(CC)C(=O)c1ccc2c(c1)NC(=O)c1ccccc1S2	-30%[59 µM]	-16%	-10%	27%	/
Cc1c(NC(=S)NC(=O)c2cccc([N+](=O)[O-])c2)c(=O)n(-c2ccccc2)n1C	45µM*	-5%	-27%	7%	/
O=C(NN1C(=O)/C(=C/c2cccnc2)SC1=S)C(c1ccccc1)c1ccccc1	?	?	-36%	-11%	-12%
COc1ccc(C(CNC(=O)c2cccc(N(C)C)c2)N2CCCC2)cc1 (centres undefined)	?	45µM*	50µM*	-27%	-24%
COc1cc(C)cc(C(=O)C=Cc2ccccc2)c1O	/	56µM*	/	?	/
COc1cc(-c2cc(C(=O)Nc3cccc(S(=O)(=O)N(C)C)c3)c3ccccc3n2)cc(OC)c1OC	1%	-4%	1%	16%	/
COCCCNC(=S)NNC(=S)Nc1cccc(Cl)c1	/	3.2µM*	-26%	-12%	42%
O=C(NCCCN1CCCC1=O)c1ccc2c(=O)n(-c3ccccc3F)c(=S)[nH]c2c1	25µM*	?	?	29%	1%
COc1ccc2c(c1)OC(=O)CC2c1ccccc1C (centres undefined)	3%	/	/	/	/
S=C1NCCNC(=S)NCCOCCOCCN1	-6%[59 µM]	40µM*	-17%	-9%	/
N#CCCn1c(=O)c(-c2ccc(Cl)cc2)nc2cnc(N3CCNCC3)nc21	1%[0.501 µM]	/	/	/	/
O=C(N/N=C/c1ccc(F)cc1)c1cc(-c2ccco2)nc2ccccc12	?	?	2.8µM*	22µM*	3.5µM*
COc1cccc(NC(=S)N/N=C2/CCCCc3ccccc32)c1	40µM*	?	40µM*	-29%	-30%
N#Cc1ccc(S(=O)(=O)NC2CC2)cc1	7.9µM*	-7%	?	32%	/
COc1cc(C2C3=C(Nc4ncnn42)c2ccccc2CC3)cc(OC)c1OC (centres undefined)	32µM*	-24%	-4%	-10%	-2%
CCn1c(-c2cc(-c3ccc(C)cc3)nc3ccccc23)n[nH]c1=S	8.9µM*	-33%	?	-16%	-17%
